# From PubChem BioAssay AID504332 (National Center for Advancing Translational Sciences (NCATS), 2011)
# About 31,000 (8.9%) of roughly 350,000 compounds were called active. Not shown: some 15% with an inconclusive outcome. The call rests on the fitted dose curve; in most records, active means well fitted inhibition curve with a large enough effect; inconclusive means small, poorly fitted or top-dose-only effect; inactive means no such curve, though single readings can be large or run the other way. Only a selection was taken, and actives are over-represented in it overall.
# Target: Histone-lysine N-methyltransferase EHMT2 (Homo sapiens) (UniProt Q96KQ7)
# Test: qHTS Assay for Inhibitors of Histone Lysine Methyltransferase G9a; further: nearly all actives have a fitted effect of over 75% in size
# Conditions: G9a H3K9 monomethylation, AlphaScreen, 2 h; series mostly up to 59 µM; activity, negative = inhibition: at the top concentration
# Method in brief: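 Enzyme 20 nM + cpd, 15 min RT; add b-H3K9 pep 500 nM / SAM 20 uM; 2 h RT; anti-H3K9me1 Ab 0.5 ug/mL + SA donor / anti-rabbit acceptor beads 20 ug/mL each, 10 min; AlphaScreen read.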
# On the % scale 0 is the no-effect control and ±100 the full control effect; potency means the concentration at half of the fitted maximal effect.
# Chain of Histone-lysine N-methyltransferase EHMT2 (Homo sapiens) (Q96KQ7 913-1193 limits assumed): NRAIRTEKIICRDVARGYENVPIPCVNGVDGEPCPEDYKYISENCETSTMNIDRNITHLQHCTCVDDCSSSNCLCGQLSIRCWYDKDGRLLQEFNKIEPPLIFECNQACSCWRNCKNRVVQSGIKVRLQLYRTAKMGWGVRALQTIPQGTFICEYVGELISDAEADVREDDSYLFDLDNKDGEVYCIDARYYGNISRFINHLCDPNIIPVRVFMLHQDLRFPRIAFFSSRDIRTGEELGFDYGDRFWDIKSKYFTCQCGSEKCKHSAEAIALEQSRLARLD
SMILES,"activity, negative = inhibition",Potency
CCCc1ccc(-c2csc(NC(=O)Cc3cccs3)n2)cc1,-17.3% [at 102 µM] (inactive),–
CNS(=O)(=O)c1cccc(C(=O)OCC(=O)N2c3ccccc3NC(=O)C2(C)C)c1,10.5% [at 12.7 µM] (inactive),–
COc1cc(/C(=C/c2ccccc2)c2ccccc2)c2c(c1)oc1ccccc12,39.3% [at 102 µM] (inactive),–
CC(Oc1ccc(Br)cc1)C(=O)NC1CCCCCC1 (stereo not drawn),35.3% [at 12.7 µM] (inactive),–
Cc1ccc2nc(/C(C#N)=C\c3ccc(OC(=O)c4cccs4)cc3)[nH]c2c1,7.86% [at 102 µM] (inactive),–
COc1ccc(S(=O)(=O)N(C)CC(=O)N2CCCC2)cc1Cl,-5.71% [at 102 µM] (inactive),–
Oc1ccc(C2Nc3cccc4cccc(c34)N2)cc1,–,25.1 µM (active)
COC(=O)c1ccc(Cn2c(SCC(=O)N(C)c3ccccc3)nc3ccccc32)cc1,-1.12% [at 12.7 µM] (inactive),–
O=C(NCCC1CCCCN1S(=O)(=O)c1ccccc1)C(=O)NCC1CCCO1 (stereo not drawn),10.2% [at 0.501 µM] (inactive),–
Cc1ccc(Cl)cc1NC(=O)CSc1nc2ccccc2nc1Cc1ccccc1,-2.39% (inactive),–
CCOc1ccc(N(CC)C(=O)c2noc3c2COc2ccc(C)cc2-3)cc1,10.9% (inactive),–
CCCCSc1ncnc2c1sc1nc(N3CCOCC3)c3c(c12)CCCC3,-8.07% (inactive),–
COc1ccc(CCN(Cc2cc3cccc(C)c3[nH]c2=O)C(=O)N2CCCC2)cc1OC,-36.8% [at 12.7 µM] (inactive),–
CCCCc1nn2c(=O)cc(COC(=O)c3ccccc3NC(=O)C(C)(C)C)nc2s1,25.7% (inactive),–
CCC1CCCCN1C(=O)Cn1c(=O)n(CCCCCC(=O)NCc2ccccc2)c(=O)c2sccc21 (stereo not drawn),-0.514% (inactive),–
COc1ccc(OC)c(CCNC(=O)CCCn2c(=O)c3cccn3c3cccnc32)c1,-8.79% (inactive),–
O=C(Nc1cccc(-c2cccc(Cl)c2)c1)C1CCN(C2CCC2)CC1,-4.3% [at 0.0925 µM] (inactive),–
CN(Cc1ccccc1)C(=O)c1cn(C)c2ccc(S(=O)(=O)N(C)C3CCCCC3)cc2c1=O,-1.49% (inactive),–
COc1cccc(NC(=O)CCNS(=O)(=O)c2ccc3c(c2)oc(=O)n3C)c1,1.31% [at 0.0925 µM] (inactive),–
CC(C)CCN1CCC(C)(NC(=O)c2ccccc2)C1=O (stereo not drawn),-0.393% [at 0.501 µM] (inactive),–
CCN1CCN(C(=O)N(Cc2ccc(Cl)cc2)S(=O)(=O)c2ccc(C)cc2)CC1,19.8% [at 2.33 µM] (inactive),–

SMILES,"activity, negative = inhibition",Potency
CN(Cc1ccccc1)C(=O)c1cc2c(=O)n(C)c3ccccc3c2s1,0.227% (inactive),–
CCCCOc1ccc(CNC(=O)c2ccc3c(c2)N(C)C(=O)C2CCCCN32)cc1 (stereo not drawn),0.427% (inactive),–
Cc1cc(C)c2oc(-c3cccc(NC(=O)c4cccc(F)c4)c3C)nc2c1,-3.15% (inactive),–
Cc1cccc(C(=O)OCC(=O)Nc2sc3c(c2C#N)CCC3)c1,22.1% (inactive),–
COc1ccccc1NC(=O)c1ccc(N2CC3CC(C2)c2cccc(=O)n2C3)c(NC(=O)c2cccnc2)c1 (stereo not drawn),–,15.8 µM (active)
COc1ccc(-c2sc3ccc(OC)cc3c2C#Cc2ccccn2)cc1,-2.78% [at 0.501 µM] (inactive),–
Cc1ccc(S(=O)(=O)N2CCN(C(=O)CCC(=O)NC3CCCc4ccccc43)CC2)cc1 (stereo not drawn),-0.0182% [at 102 µM] (inactive),–
O=C(NCc1ccccc1CN1CCCC1)c1cccc(S(=O)(=O)Nc2ccc(F)cc2)c1,-13% (inactive),–
O=C(NC(c1ccccc1)c1ccccc1)N1CCN(CCO)CC1,-4.95% (inactive),–
CC1(C(=O)NCCc2c[nH]c3ccccc23)C=CC2(CCCCC2)N1C(=O)c1ccccc1 (stereo not drawn),–,79.4 µM (active)
COc1ccccc1-c1nc(N2CCN(C)CC2)c2ccccc2n1,0.0472% [at 0.501 µM] (inactive),–
O=C(CC(c1cccs1)N1Cc2ccccc2C1=O)Nc1ccc(F)c(F)c1 (stereo not drawn),-1.11% (inactive),–
O=C(Cc1cccs1)NCc1cccc(C(F)(F)F)c1,13.6% [at 102 µM] (inactive),–
C=CCOc1c(CNn2cn[nH]c2=S)cccc1OC,–,20 µM (active)
CCNC(=S)NNC(=O)C1CCN(Cc2ccccc2)CC1,2.28% [at 102 µM] (inactive),–
COc1ccc(C(=O)CC(=O)C(=O)Nc2cc([N+](=O)[O-])ccc2OC)cc1,13.4% [at 102 µM] (inactive),–
COc1ccc(Cl)cc1NC(=O)CN(C)Cc1ccc(OC)c(OC)c1,–,4.47 µM (active)
Cc1c(-c2ccccc2)cn2c1-c1ccc(C)n1CC2,–,44.7 µM (active)
CCCC(=O)Nc1ccc(NC(=O)c2sc3ccccc3c2Cl)cc1,0.593% (inactive),–
Cc1ccc(-c2nc(CS(=O)(=O)CC(=O)NCc3ccc4c(c3)OCO4)c(C)o2)cc1,1.88% [at 102 µM] (inactive),–
CCC(=O)N1c2ccc(S(=O)(=O)NCc3ccco3)cc2CC1C (stereo not drawn),-12.6% (inactive),–

SMILES,"activity, negative = inhibition",Potency
O=C(CCc1nnc2ccc(NCc3ccco3)nn12)Nc1cc(F)ccc1F,-3.92% [at 102 µM] (inactive),–
O=C(CCOc1ccccc1)N(Cc1cccnc1)c1nc2ccc(Cl)cc2s1,-3.53% (inactive),–
COc1ccc(OCC(O)CNC(=O)Nc2ccc(Cl)cc2)cc1 (stereo not drawn),-15.8% [at 102 µM] (inactive),–
COc1ccc(CNC(=O)CSCc2nc(-c3ccccc3F)oc2C)cc1,-1.95% (inactive),–
CCCOc1ccc(C(=O)NCCc2ccccc2)cc1,3.8% [at 102 µM] (inactive),–
Cc1ccc(C)c(OCCC(=O)OCC(=O)c2ccc3c(c2)NC(=O)CO3)c1,6.89% [at 12.7 µM] (inactive),–
Cc1ccc(S(=O)(=O)N2CCN(C(=O)c3ccccc3-c3nc4ccccc4s3)CC2)c(C)c1,-36.1% [at 102 µM] (inactive),–
CN(C)c1ccc(N/C=C/C(=O)C(F)(F)F)cc1,–,7.08 µM (active)
COc1ccc(-c2nc3nc(C)cc(C)n3c2Nc2c(C)cccc2C)cc1,-32.3% (inactive),–
CCn1c2ccc(F)cc2c2nnc(SCCN3CCOCC3)nc21,–,44.7 µM (active)
O=C(COc1ccc(Cl)cc1)Nc1ccc(-c2nc3cc(Cl)ccc3o2)c(O)c1,35.9% (inactive),–
COc1ccc2cc(S(=O)(=O)Nc3ccccn3)ccc2c1,-6.57% [at 102 µM] (inactive),–
O=C(Nc1ccccc1N1CCCC1)c1ccc2ccccc2c1,–,44.7 µM (active)
CCCCN(C(=O)c1ccc2ccccc2c1)c1c(N)n(CCCC)c(=O)[nH]c1=O,-3.76% (inactive),–
O=C(NCCC1=CCCCC1)c1ccc(-n2cncn2)cc1,3.99% [at 12.7 µM] (inactive),–
COc1cc(OC)cc(-c2nc3nc(C)c(CCC(=O)Nc4ccccc4)c(C)n3n2)c1,-2.91% (inactive),–
COc1ccc(-c2nn(CC(=O)NC3CCCC3)c3c2cnc2ccc(F)cc23)cc1,4.34% (inactive),–
COc1ccccc1S(=O)(=O)NCc1ccc(C(=O)N(C)Cc2ccc(F)cc2)cc1,6.01% [at 2.33 µM] (inactive),–
O=C(NCCS(=O)(=O)NCc1ccc(F)cc1)c1ccccc1,-4.54% [at 102 µM] (inactive),–
O=S(=O)(N/N=C\c1cccn1-c1ccccc1)c1ccc2ccccc2c1,–,31.6 µM (active)
Cc1csc(NC(=O)NC2(C(F)(F)F)Oc3ccccc3O2)n1,–,2 µM (active)
